# From ChEMBL document CHEMBL3988442, “University of Dundee, Small-Polar-MMV Screening Library” (2021)
# About 13,000 (27%) of roughly 48,000 compounds showed an effect of 50% or more. The list shows a part of the results.
# Test system: Wolbachia pipientis
# Test: Anti-Wolbachia Cell-Based Screen
# Format: functional
# Parameters: scale not given: in the data most compounds retested in dose-response had high values
# Settings: 5 µM
row,Structure (SMILES),Percent Effect
1,O=C(c1cccn1Cc1cccs1)N1CCN(C(=O)C2CC2)CC1,-0.05599%
2,Cc1noc(C)c1CCCNC(=O)Nc1cccc([S+](C)[O-])c1 (configuration not stated),-8.91%
3,CN(Cc1ccccc1)c1ncccc1CNC1CCCC1,-55.14%
4,CC(C)(C)C(O)CN1CCN(CC(=O)NCC(F)(F)F)CC1 (configuration not stated),8.391%
5,CCn1cc(CN2CCCN(C(=O)C3=NN(C)C(=O)CC3)CC2)cn1,3.458%
6,CN(CC1CN(Cc2cn3ccsc3n2)CCO1)c1cccnn1 (configuration not stated),13.06%
7,CCOCCCNC(=O)NCc1c(C)nn(C)c1C,102.2%
8,Fc1cccc(N2CCCC3(C2)CN(c2cnccn2)CCO3)c1 (configuration not stated),1.052%
9,Cc1csc(N2CCCN(Cc3noc(C)n3)CC2)n1,0.2085%
10,CN(CC(=O)N1CCCC1)C(=O)c1ccccc1Nc1ccccc1,-0.554%
11,O=C1NCCCC[C@@H]1Nc1ccc(-c2nc(C3CC3)no2)cn1,-3.27%
12,CNC(=O)C1(c2cnccn2)CCCN1C(=O)c1ccccc1C (configuration not stated),116.1%
13,CCc1ccc(S(=O)(=O)N2CC[C@@](O)(CCOC)[C@H](C)C2)cc1,-34.1%
14,CN(Cc1nc(CS(C)(=O)=O)no1)c1ccccc1,1.355%
15,CC(C)(N)C(=O)N1CCCC1c1cncc(Oc2ccccc2)n1 (configuration not stated),115.4%
16,CCc1nc(CNc2cc(C)nc(-c3cccnc3)n2)cs1,88.21%
17,Cc1ccc(N2CCc3ncc(CNc4ccccn4)n3CC2)nn1,114.5%
18,CC(Cn1cncn1)NC(=O)Nc1ccc(COC2CCCC2)cc1 (configuration not stated),-11.48%
19,CS(=O)(=O)Cc1nc(CCc2ccccc2)nn1-c1ccccn1,-12.46%
20,O=C1CCCN1CC1CCCCN1C(=O)Nc1cccc(F)c1 (configuration not stated),-9.718%
21,CNC(=O)NC(=O)CN1CCCN(CC(F)(F)F)CC1,5.4%
22,CNC(=O)c1nc(COc2c(C)occc2=O)no1,98.73%
23,CC(C)N(C)Cc1noc2c1CN(C(=O)c1ccsc1)CC2,5.959%
24,CC(C)N(C)[C@@H]1CCN(C(=O)c2ccc[nH]2)[C@H]1Cc1cnn(C)c1,-2.599%
25,Cc1noc(C)c1CN1C[C@@H](C(=O)O)[C@H](c2ccccc2)C1,-10.93%

row,Structure (SMILES),Percent Effect
1,CCc1nnc(CNC(=O)CCN2CCN(c3cccc(C)c3)CC2)s1,7.202%
2,CNC(=O)C1CN(C)CCN1c1nc(C)cc(C)n1 (configuration not stated),94.41%
3,CC(C)=CCCC1(C)C=Cc2c(cc(C)n(CC(=O)O)c2=O)O1 (configuration not stated),107.4%
4,CC(CS(C)(=O)=O)N(C(=O)Nc1cc(F)ccc1Cl)C1CC1 (configuration not stated),14.25%
5,CCS(=O)(=O)N(C)C1CCN(C(=O)c2cccc(Cl)c2)CC1,-7.301%
6,Cc1ccc(C(=O)N2CCC3(CC2)c2ccccc2[C@@H](N)[C@@H]3O)c(=O)[nH]1,1.157%
7,COc1ccc(CN2C[C@H](N3CCCC3=O)[C@@H]3OCCC[C@@H]32)cc1.O=C(O)C(F)(F)F,8.325%
8,Cc1ccn(-c2ccccc2NCc2cscn2)n1,-9.752%
9,CC(C)C(=O)N1CC[C@H]2N(C)CC[C@@]2(C(=O)Nc2ccccc2)CC1,108.6%
10,COCC1CN(C(=O)COc2ccccc2)Cc2ncn(C)c21.O=C(O)C(F)(F)F (configuration not stated),-7.331%
11,O=C(CCCn1cnc2ccccc2c1=O)Nc1nc[nH]n1,118.2%
12,CCCS(=O)(=O)N1CCC2(CC(C(=O)NCc3cccnc3)=NO2)C1 (configuration not stated),-9.91%
13,O=C(CCOCC(F)(F)F)N1CCCC1c1noc(C2CC2)n1 (configuration not stated),110.3%
14,Nc1nccc(NCc2cc3n(n2)CCCN(C(=O)C2CCC2)C3)n1,-4.748%
15,Cc1nc(C)c(C(=O)N2CCc3nnc(C4CCCCN4C)n3CC2)o1 (configuration not stated),112.5%
16,CNC(=O)Cc1ccccc1NC(=O)NCc1ccc(SC)cc1,-2.376%
17,CC(=O)c1ccc(NCc2cc3n(n2)CCCN(S(C)(=O)=O)C3)nc1,-0.5632%
18,CCCS(=O)(=O)NCCn1ccc(-c2cccs2)n1,29.12%
19,Cc1cccn2c(NC(C)(C)C)c(C3CCN(C(=O)C4CC4)CC3)nc12,138%
20,Cc1cc(CN2CCN(C(C)c3nc(C(C)C)no3)CC2)no1 (configuration not stated),1.416%
21,CCN(Cc1nc(C2CC2)no1)Cc1ccc(C#N)cc1F,-4.842%
22,CCc1cnc(CN(C(C)=O)C2CCN(CCc3cnn(C)c3)C2)o1 (configuration not stated),11.37%
23,Cc1nc(C2CCCN2Cc2ccc(S(=O)(=O)N(C)C)o2)no1 (configuration not stated),115.8%
24,O=C1NCCCc2[nH]c(Cc3ccc(F)cc3)nc21,-3.55%
25,CS(=O)(=O)N1CCCC12CCCN(C(=O)c1ccno1)C2 (configuration not stated),-3.748%

row,Structure (SMILES),Percent Effect
1,Cc1ccc(CNCc2cccc3cccnc23)c(OC2CCOC2)c1 (configuration not stated),-38.45%
2,O=C(CCc1cccnc1)N1CCCCC1c1ccn2ccnc2n1 (configuration not stated),103.4%
3,CN(C)C(=O)[C@H]1CCS(=O)(=O)[C@@H]2CN(c3ncccn3)C[C@H]12,99.37%
4,c1cc(C2CCN(c3cnccn3)CC2)ncn1,111.8%
5,Cl.Cl.O[C@@H]1C[C@@](CNCC2CCCC2)(COc2cccnc2)C[C@@H]1O,-14.64%
6,CN(C)CC(=O)N1CCC2(CC1)CN(Cc1cccnc1)C(=O)CO2,109.2%
7,CCc1c(C)nc2n(c1=O)CC(C(=O)Nc1ncccc1C)CS2 (configuration not stated),124.5%
8,O=C(Nc1nncs1)N1CCC(CCO)CC1,-8.889%
9,NCCn1cc(C(=O)NCc2ccccc2-n2cccn2)nn1,-2.966%
10,O=C1NCCCCC1Sc1ccc(F)c(F)c1 (configuration not stated),87.86%
11,COC(=O)c1ccc(C(=O)NCc2ccco2)nc1,-23.57%
12,Cc1cc(NC(=O)N2CCOC(C(N)=O)C2)ccc1Br (configuration not stated),158.4%
13,Cn1nc(CNC(=O)C2CC2)cc1C1CC1,4.922%
14,Fc1cc(CNCCn2cccn2)ccc1-n1cncn1,-7.055%
15,Cc1ccc(-n2ncc(C(=O)N3CCCC3c3cnn(C)c3)c2C)cc1 (configuration not stated),102.1%
16,c1cn(Cc2nnc(C3CCN(C4CCNCC4)CC3)n2C2CC2)cn1,-5.551%
17,CN(CCc1ccc2c(c1)CCO2)C1CCS(=O)(=O)CC1,-8.2%
18,Cc1cc(C)cc(OCCC(=O)NC2CC(=O)N(C)C2)c1 (configuration not stated),-4.77%
19,COC(=O)C1CN(Cc2ccn(-c3ccc(F)cc3)n2)CCO1 (configuration not stated),-3.694%
20,Cc1cc(C)n(CC2CCCN2C(=O)c2ccc3c(c2)OCO3)n1 (configuration not stated),14.69%
21,Cc1ccc2[nH]c(CN(C)Cc3ccccc3C(=O)O)nc2c1,-3.287%
22,CSc1nc2ncc3c(=O)n(CCN4CCCCC4)ccc3n2n1,124.9%
23,CN1C[C@@H](NC(=O)c2cc(F)cc(F)c2)C[C@H]1C(=O)NCc1ncc[nH]1,4.795%
24,CCOCC1CN(C(=O)COc2ccccc2C)Cc2ncn(C)c21.O=C(O)C(F)(F)F (configuration not stated),-10.67%
25,OCCNc1cc(-c2nccnc2N2CCCC2)c2cc[nH]c2n1,104.7%

row,Structure (SMILES),Percent Effect
1,Cc1cccc2[nH]c(C3CCN(C(=O)c4cccnn4)CC3)nc12,19.31%
2,O=C(NCCc1nncn1C1CC1)C1SCCc2sccc21 (configuration not stated),-5.898%
3,CN(Cc1nnc2n1CCC2)C(=O)NCCc1ccc2c(c1)OCO2,2.683%
4,CC[C@H]1CN(S(C)(=O)=O)CC[C@H]1CC(=O)NCCSC,-2.393%
5,CC1(C(=O)N2CCC(n3cc(C4(O)CCCC4)nn3)CC2)CCCCC1,-2.498%
6,Cc1ncsc1CCN(C)C(=O)c1c(O)cccc1O,-0.9599%
7,CN(C)C(C(=O)N1CCN(CC(F)(F)F)CC1)c1ccccc1F (configuration not stated),-7.118%
8,NC(=O)C1CCN(C(=O)c2ccccc2OCc2ccccc2Cl)CC1,5.008%
9,COc1ccnc(N2CCN(C(=O)c3csc(C(C)C)n3)CC2)n1,-5.502%
10,OCC1(CC2CC2)CCCN(Cc2cnc(N3CCOCC3)nc2)C1 (configuration not stated),1.203%
11,Cc1cccnc1NC(=O)CNC(=O)c1ccccc1Cl,-60.17%
12,Cc1nc(CC(=O)NCCN2CCC(c3ccccc3C)C2)cs1 (configuration not stated),-10.54%
13,CC(C)[C@H](Nc1nc(C2CCCC2)nc2c1cnn2C)C(N)=O,-0.02427%
14,CCC(CC)(CNC(=O)OC(C)(C)C)NC(=O)C1CCOCC1,5.998%
15,Cl.Cl.O=C(CN1CCN(CC(O)C2CC2)CC1)NCc1ccc(F)cc1 (configuration not stated),3.1%
16,Cc1csc(C(=O)NCCn2nc(-n3cncn3)ccc2=O)c1,104.4%
17,Cc1cc(NC(=O)N2CCN(c3cccs3)CC2)ccc1C(N)=O,6.081%
18,O=C(c1cccnc1)N1CCc2[nH]nc(Nc3ccccc3)c2C1,125.3%
19,CCCc1nnc(C(=O)N(C)Cc2ccc(OC)cc2)o1,16.32%
20,Cc1[nH]nc(CCC(=O)N2CCOC(CCc3ccccc3)C2)c1C (configuration not stated),-1.139%
21,Cc1ccc(CN2CC[C@H]3[C@H]2CCN3S(=O)(=O)C2CC2)s1.O=C(O)C(F)(F)F,-4.175%
22,O=C(CN1C(=O)CCCc2sccc21)NC1CCc2nccn2C1 (configuration not stated),-8.511%
